Bioassay records: PubChem BioAssay, National Center for Advancing Translational Sciences (NCATS)
VDR inhibitor: vitamin D3 receptor (human) inhibition. VDR-SRC2-3 peptide fluorescence polarization, 2 h. actives 0.93% (n = 400,000). Potency, µM, usual class: inhibitors
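Inhibition of the VDR/SRC2-3 peptide interaction is quantified by fluorescence polarization. Compounds (23 nl, pintool) incubate with the reagents for 2 hours at ambient room temperature.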
PLK1 PBD block: blocks phosphopeptide binding to human PLK1 polo-box domain; Plk1 PBD binding of FITC phosphopeptide, fluorescence polarization; P53350; actives 2.8% (n = 360,000); Potency, µM, hits mostly inhibitors; note: series mostly up to about 57 µM; nearly all actives have a fitted effect of over 65% in size
GLS inh: inhibitors of human glutaminase (GLS) | actives 0.21% (n = 410,000) | AID 624170 | O94925 | GLS enzymatic activity, qHTS titration | Potency, µM (titrated, usually from 45.5 µM), actives largely listed as inhibitors
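Coupled fluorescence readout: glutamate oxidase/HRP/Amplex Red detect glutamate formed by hKGA from L-glutamine (1 mM solution added). Buffer 45 mM KH2PO4 pH 8.2, 0.02% Tween-20; reads at t0 and 30 min RT.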
KAT2A inh: blocks human GCN5L2 histone acetyltransferase | Q92830 | Potency, µM (highest dose often 58.9 µM), hits mostly inhibitors | AID 504327 | actives 0.21% (n = 390,000) | GCN5L2 HAT assay, ThioGlo1 CoA-SH fluorescence
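Free CoA generated was detected with ThioGlo1 (50uM) fluorescence at Ex340nm/Em540nm, read immediately and after 20 min at room temperature. Enzyme, 20 nM in HEPES pH 7.5 buffer, saw compounds 15 min before adding 75uM H3(1-25) peptide and 70uM acetyl-CoA.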
PI4K2A block: blocks human PI4K2A kinase activity | purified PI4K2A, ADP-Glo luminescence, 1 h; active compounds read low | activity change, negative = inhibition, % at 76.9 µM | actives 0.13% (n = 420,000); in the data active = activity change below about -50%; inconclusive = mostly about -30% to -49%
Target sequence (Q9BTU6 whole entry, looked up): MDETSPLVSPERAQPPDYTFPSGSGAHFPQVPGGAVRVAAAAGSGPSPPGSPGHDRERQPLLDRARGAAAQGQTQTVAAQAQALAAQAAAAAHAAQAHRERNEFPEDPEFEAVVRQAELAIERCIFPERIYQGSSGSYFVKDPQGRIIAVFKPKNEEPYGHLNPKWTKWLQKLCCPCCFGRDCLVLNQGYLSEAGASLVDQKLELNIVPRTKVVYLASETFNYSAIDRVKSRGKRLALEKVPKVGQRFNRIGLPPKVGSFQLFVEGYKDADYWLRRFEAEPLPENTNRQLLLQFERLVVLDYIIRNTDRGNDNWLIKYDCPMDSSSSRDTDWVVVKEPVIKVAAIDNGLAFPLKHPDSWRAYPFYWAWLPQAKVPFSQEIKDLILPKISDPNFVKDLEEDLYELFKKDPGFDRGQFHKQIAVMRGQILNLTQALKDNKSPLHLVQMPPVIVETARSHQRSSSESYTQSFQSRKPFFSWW
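PI4K2A activity was measured by ADP-Glo luminescence: enzyme (4 ug/mL stock) and phosphatidylinositol (1.2 mM stock) in Tris pH 7.5/MgCl2/EGTA/Triton X-100 buffer were reacted with ATP (300 microM stock) for one hour at ambient temperature.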
Each line names hits and unclear results; the compound was inactive in the other large screens. The list is not random: actives were taken first. Their share in the collection is about 3.1%. Unless noted, calls come from the whole dose curve; as a rule, active = well fitted curve in the direction sought with a large enough effect; inconclusive = small, poorly fitted or top-dose-only effect, or another doubt; inactive = no such curve, though single readings can be large; an effect the other way counts as inactive or inconclusive.

Cc1cc(C)c(OCC(=O)N(Cc2ccc(N(C)C)cc2)CC2CCCO2)c(C)c1 (stereo unspecified)	none (no result: PLK1 PBD block)
OCc1ccccc1SSc1ccccc1CO	VDR inhibitor 8.91µM, PLK1 PBD block 0.267µM, GLS inh inconclusive (no result: KAT2A inh)
Cc1ccc(C)c(S(=O)(=O)N2C(=S)NC(=O)C2CC(C)C)c1 (stereo unspecified)	none
NNC(=O)c1[nH]c2ccc(Cl)cc2c1-c1ccccc1	VDR inhibitor 79µM
CC(=O)N[C@@H]1C(O[C@H]2O[C@H](C(=O)O)C(O)[C@H](O)[C@H]2O)[C@H](O)[C@@H](CO)O[C@H]1O[C@@H]1C(C(=O)O)O[C@@H](O[C@H]2[C@H](O)[C@@H](CO)OC(O)[C@@H]2NC(C)=O)[C@H](O)[C@H]1O (stereo partly specified)	none (no result: PLK1 PBD block, PI4K2A block)
CNc1ncnc2c1ncn2[C@@H]1O[C@H](COP(=O)(O)O)[C@@H](O)[C@H]1O	none (no result: PLK1 PBD block, GLS inh, PI4K2A block)
COc1ccc(NC(=O)/C(Cl)=C(/Cl)S(=O)Cc2ccccc2Cl)cn1 (stereo unspecified)	VDR inhibitor inconclusive, PLK1 PBD block 1.5µM, GLS inh inconclusive
Cc1cc(NC(=O)Cc2ccsc2)ccc1Br	none
COc1cc(Cl)c(NS(=O)(=O)c2c(C(=O)N3CCCC3)c(C)n(C)c2C)c(OC)c1	PLK1 PBD block 27µM
CC(=O)Nc1cc(=O)c2cccnc2[nH]1	PLK1 PBD block inconclusive, GLS inh 16µM (no result: KAT2A inh)
CCCC[C@@H]1CCCO[C@@](C(=O)NCC2CC2)(C(F)(F)F)C1	none (no result: PLK1 PBD block, GLS inh, KAT2A inh, PI4K2A block)
Cc1cc(=O)[nH]c(SCC(=O)O)c1C#N	none
COc1ccccc1C(=O)Nc1nc2ccccc2s1	PI4K2A block -71
Cn1cc(C(=O)C(=O)NC2CC2)c2ccccc21	PLK1 PBD block 27µM (no result: KAT2A inh)
CC1(C)C(=O)C2C[C@]3(O)C4=CC(=O)OC(c5ccoc5)[C@]4(C)CCC3[C@](C)(C2=O)C1CC(=O)O (stereo partly specified)	none (no result: PLK1 PBD block, GLS inh, PI4K2A block)
Cc1cccc(N2C(=O)C3CCCN3C2=S)c1 (stereo unspecified)	PLK1 PBD block 13µM
O=C(NCc1cccs1)c1ccc(CSc2nc3ccncc3n2Cc2cccc(F)c2)cc1	none (no result: PLK1 PBD block)
COc1ccc(-c2csc(NC(=O)CSc3nc(C)nc4sc(C(=O)O)c(C)c34)n2)cc1	PLK1 PBD block 19µM
Cc1cccc(-n2cnc(C(=O)NC3CCCCCC3)c2)n1	PLK1 PBD block 24µM
COc1ccc(C(C)=NNc2ccc([N+](=O)[O-])cc2S(=O)(=O)Nc2ccccc2C(=O)O)c(OC)c1	VDR inhibitor inconclusive, PLK1 PBD block 21µM, KAT2A inh inconclusive
O=C(NC1CCCCN(Cc2cccc(C(F)(F)F)c2)C1=O)c1ccc(-c2ccccc2)cc1 (stereo unspecified)	none (no result: VDR inhibitor, PLK1 PBD block, GLS inh, KAT2A inh)
O=C(CSC1=Nc2ccccc2C2=NC(Cc3ccccc3)C(=O)N12)Nc1ccccc1F (stereo unspecified)	none (no result: PLK1 PBD block)
O=C1CNc2cc(Cl)ccc2N1	GLS inh inconclusive (no result: VDR inhibitor, KAT2A inh)
COc1ccc(C(=O)NC2CCCCCCC2)cc1OC	none (no result: KAT2A inh)
CCCCCCCCN1C(=O)[C@@H](CC(=O)NCc2ccc(C)o2)C[C@@]2(C(=O)OC)C1=C[C@H](COCc1ccccc1)O[C@@H]2C	none (no result: VDR inhibitor, PLK1 PBD block, GLS inh, KAT2A inh)
O=S(=O)(Cc1ccccc1)c1nnnn1-c1ccccc1	VDR inhibitor 35µM (no result: PLK1 PBD block, GLS inh, KAT2A inh, PI4K2A block)
COc1ccc(N(CC(C)C)S(=O)(=O)c2nnc(NC(=O)c3cccs3)s2)cc1	none (no result: PLK1 PBD block)
CCOc1ccc(NS(=O)(=O)c2ccc3[nH]c4c(c3c2)CCCCC4)cc1	none (no result: PLK1 PBD block)
CC(C)(C)c1cc(C(=O)CCN2CCOCC2)cc(C(C)(C)C)c1O	VDR inhibitor 50µM, PLK1 PBD block inconclusive
C[C@]12C=CC(=O)N[C@@H]1CC[C@@H]1C2CC[C@]2(C)C(C(=O)Nc3cc(C(F)(F)F)ccc3C(F)(F)F)CC[C@@H]12 (stereo partly specified)	none (no result: PLK1 PBD block, PI4K2A block)
O=C(CC1Sc2ncnn2C1=O)Nc1ccc(Cl)cc1 (stereo unspecified)	none
CC(=O)Nc1cccc(C(=O)OCC(=O)NC(C)c2ccc(F)cc2)c1 (stereo unspecified)	none
CCOc1ccc(CCNC(=O)c2ccc3c(=O)[nH]c4c(C(=O)NC(C)C)sc(=S)n4c3c2)cc1	PLK1 PBD block inconclusive, GLS inh inconclusive
COc1cc(Cl)c(C)cc1NC(=O)CCCN1C(=O)CCC1=O	none
O=C(N=Nc1ccc(NOC(=O)c2ccccc2Br)cc1)c1ccccc1O	none (no result: VDR inhibitor, PLK1 PBD block, GLS inh, PI4K2A block)
COC(=O)Cn1c(=O)oc2ccc(C)cc21	PLK1 PBD block 27µM
COCCCNC(=O)c1c(NC(=O)Cc2coc3cc(C)ccc23)sc2c1CCCC2	none (no result: PLK1 PBD block)
Cc1nn(C)c(C)c1S(=O)(=O)N1CCCC(C(=O)NC2CCCCCC2)C1 (stereo unspecified)	VDR inhibitor inconclusive, PLK1 PBD block 26.7µM
O=C(NCC1CN(c2ccc(N3CCOCC3=O)cc2)C(=O)O1)c1ccc(Cl)s1 (stereo unspecified)	none (no result: VDR inhibitor, PLK1 PBD block, GLS inh, KAT2A inh)
CCOc1ccc(OCC)c(NC(=O)C2CCN(S(=O)(=O)c3c(C)[nH]c(=O)[nH]c3=O)CC2)c1	PLK1 PBD block 17µM, GLS inh inconclusive
CCOC(=O)C1CCCN(Cc2nc(N)nc(Nc3ccc(OC)cc3)n2)C1 (stereo unspecified)	PLK1 PBD block 27µM
COCCCn1c(SCC(=O)Nc2ccccc2OC)nc2c(sc3ccccc32)c1=O	none (no result: PLK1 PBD block)
COc1cc2ccccc2cc1C(=O)NC(=S)Nc1cccc(C(=O)O)c1	PLK1 PBD block inconclusive
CCOC(=O)C1CCCN(C(=O)CSc2ccc(NC(C)=O)cc2)C1 (stereo unspecified)	PLK1 PBD block 21µM
CC(C)(C)S(=O)(=O)/C(C#N)=C/c1sccc1C1OCCO1	VDR inhibitor inconclusive, PLK1 PBD block 21µM
CCc1nnc(NC(=O)CSc2nc(-c3ccc(OC)cc3)ns2)s1	none
CCCc1nnc(SCc2ccc(OC)cc2)n1N	VDR inhibitor 25.1µM, PLK1 PBD block 21.2µM, GLS inh inconclusive
CN1c2ccsc2C(O)=C(C(=S)Nc2ccccc2)S1(=O)=O	VDR inhibitor inconclusive, PLK1 PBD block 21µM
O=C(CSc1nccn(-c2ccc3c(c2)OCCO3)c1=O)Nc1ccccc1	VDR inhibitor inconclusive, PLK1 PBD block 21µM
CSc1cccc(N2C(=O)C3CCCN3C2=S)c1 (stereo unspecified)	PLK1 PBD block 11µM
Cc1csc(=O)n1CC(=O)OC(C)C(=O)Nc1cccc(Cl)c1 (stereo unspecified)	none
CC(=O)Oc1oc(-c2ccccc2)nc1/C=N/c1ccccn1	VDR inhibitor 22µM, PLK1 PBD block 9.5µM
C/C(=N\N=C1\NC(=O)C(Cc2ccccc2)S1)c1ccccc1 (stereo unspecified)	PLK1 PBD block 30µM
CCc1cccc(C)c1NC(=O)CN1C(=O)C2(SCC(=O)N2c2cccc(F)c2)c2ccccc21 (stereo unspecified)	none (no result: PLK1 PBD block)
COc1c(Br)cc(Br)cc1C(=O)O	none
O=C(NNc1cc(Cl)ccc1Cl)c1cccs1	GLS inh 13µM
COc1cc(NC(=O)C2CCCN(S(=O)(=O)c3cccs3)C2)cc(OC)c1 (stereo unspecified)	none (no result: VDR inhibitor, PLK1 PBD block, GLS inh, KAT2A inh)
Cc1ccc(NN2C(=O)C=CC2=O)cc1	none
